Measured values as given in PubChem BioAssay AID1159580 (chemical genetic matrix, 2015).
In all, about 5,500 compounds went through this assay and about 2,000 (36%) were called active. About 18% were inconclusive and are not listed. Cut-off read from the data, not from the text of the source: active = normalized growth mostly below about 0.91 (no sharp cut-off); inconclusive = no clear call, values can overlap the other calls; inactive = mostly above about 0.92. The list shows a part of the results.

Assay: chemical genetic growth profiling, strain panel (AID 1159580);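 note: tested at 20 µM; growth read once vehicle control cultures reached saturation at 30 °C; 1 = growth at the plate median or of vehicle wells; lower values mean less growth of the strain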
Conditions: S. cerevisiae deletion strains, growth OD
[1] = locus YAL040C, strain CLN3, hits give low values
[2] = locus YCL061C, strain MRC1 (second series), hits give low values
[3] = locus YDR363W, strain ESC2, hits give low values
[4] = locus YER002W, strain NOP16, hits give low values
[5] = locus YJR075W, strain HOC1, hits give low values
[6] = locus YMR263W, strain SAP30, hits give low values
[7] = locus YNL197C, strain WHI3, hits give low values
[8] = locus YNL224C, strain SQS1, hits give low values
[9] = locus YNL322C, strain KRE1, hits give low values
[10] = locus YOR083W, strain WHI5 (second series), hits give low values
[11] = locus YPL241C, strain CIN2, hits give low values

Measured: normalized growth

O=C1NCN(c2ccccc2)C12CCN(CCCC(c1ccc(F)cc1)c1ccc(F)cc1)CC2
inactive: locus YAL013W, strain DEP1, hits give low values 1.01 | [1] 0.995 | [2] 1 | locus YDR150W, strain NUM1, hits give low values 0.987 | [3] 0.992 | [4] 1.03 | [5] 0.998 | [6] 1 | locus YNL128W, strain TEP1, hits give low values 1.05 | locus YNL153C, strain GIM3, hits give low values 0.982 | [7] 1.09 | [8] 1.07 | [9] 1 | [10] 1.09 | [11] 1

O=C(CCCN1CCC2(CC1)C(=O)N(CCc1ccc(N=C=S)cc1)CN2c1ccccc1)c1ccc(F)cc1
inactive: [1] 1.04 | [2] 0.982 | [3] 0.972 | [4] 1.03 | locus YGR229C, strain SMI1, hits give low values 0.984 | [5] 0.968 | [6] 0.987 | locus YMR307W, strain GAS1, hits give low values 0.982 | locus YNL175C, strain NOP13, hits give low values 1 | [7] 1.02 | [8] 1.05 | [9] 0.948 | [10] 1.08 | locus YPL055C, strain LGE1, hits give low values 0.916 | [11] 0.984
